# PubChem BioAssay (NCATS)
# Inconclusive results are not listed.
# Assay: qHTS Assay for Lipid Storage Modulators (AID 1519)
# Settings: Drosophila S3 cells, BODIPY lipid droplet/cell ratio, laser cytometry; measured here: lipid channel max response; cells loaded with oleic acid
# Summary of the method: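 Cells seeded at 5,000 per well were treated with compounds over a concentration series and loaded with oleic acid (400 uM, as added). Lipid droplet fluorescence (488 nm excitation, 500-530 nm channel) was read by laser-scanning cytometry and normalized to 20 uM Triacsin C.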
row,Compound,max response [%]
1,CC1=C(CCC(=O)O)c2cc3nc(cc4[nH]c(cc5[nH]c(cc1n2)c(C)c5C(C)O)c(C)c4C(C)O)C(C)=C3CCC(=O)O (stereo unspecified),18.6
2,C/C(=C\CNc1ncnc2nc[nH]c12)CO,3.25
3,CCC(C)C(=O)OC1CCC=C2C=CC(C)C(CCC3CC(O)CC(=O)O3)[C@@H]21 (stereo partly specified),6.43
4,C[C@]1(c2ccccc2)OC(C(=O)O)=CC1=O,-6.08
5,Cc1cc(O)c(C=O)c2c1C(=O)Oc1c(COC(=O)/C=C/C(=O)O)c(O)c(C(=O)O)c(C)c1O2,3.61
6,OCC1OC([S-])[C@H](O)C(O)C1O.[Au+] (stereo partly specified),19.8
7,COC(=O)N/N=C/C1=C[N+](=O)c2ccccc2[N+]1=O,17.7
8,CN1CC(=O)N=C1N,9.11
9,CNC1CC(N)[C@H](O)[C@@H](O[C@@H]2OC(CO)C3OC4(OC(C(N)CO)C(O)C(O)C4O)O[C@@H]3[C@H]2O)C1O (stereo partly specified),7.53
10,COC1C=CO[C@@]2(C)Oc3c(C)c(O)c4c(O)c(c(C=NN5CCN(C)CC5)c(O)c4c3C2=O)NC(=O)/C(C)=C\C=CC(C)C(O)[C@@H](C)C(O)C(C)[C@H](OC(C)=O)C1C (stereo partly specified),10.6
11,CC(=O)N[C@@H]1C(O)OC(CO)C(O)C1O (stereo partly specified),11.6
12,CCC(CCC(C)C1CCC2C3CC=C4CC(O)CC[C@@]4(C)C3CC[C@@]12C)C(C)C (stereo partly specified),15.1
13,O=C1OC(CO)C(O)C(O)C1O (stereo unspecified),26.8
14,COc1ccc(CC(N)C(=O)NC2C(CO)OC(n3cnc4c(N(C)C)ncnc43)C2O)cc1 (stereo unspecified),1.24
15,CC/C=C\C[C@H]1C(=O)CC[C@@H]1CC(=O)O,-11.5
16,CCCC(=O)O[C@]1(C(=O)CO)CCC2[C@@H]3CCC4=CC(=O)CC[C@]4(C)C3C(O)C[C@]21C (stereo partly specified),23.2
